The text below walks through data of PubChem BioAssay (EPA / NIEHS).

Molecules are shown by their SMILES. “And” between values parts separate entries of the source, which are not always exact repeats. Equal values may be shown once. Inconclusive results are not listed. The source made the active and inactive calls. Rule for the calls, unless noted: active = hit-call score of the fitted dose curve at least 0.9, where 1 is the maximum; inactive = score below 0.9.

The nature of experiment [1]: CCTE_Shafer_MEA_acute_firing_rate_mean: CCTE's Neural Acute Assay for Mean Firing Rate, Shafer Lab (AID 2284009).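 Note: analyzed for loss of signal so actives lower firing rate relative to DMSO.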 In a few lines: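 Spontaneous spiking of primary rat cortical networks, DIV 13/15, 37 C. Compound 0.03-40 uM, n ≥3 wells; 40 min baseline vs 40 min treated. Endpoint fitted in loss-of-signal direction against DMSO.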
The nature of experiment [2]: CCTE_Harrill_HTTr_Viability_MCF7: CCTE's 6-hour Cell Viability Assessment for the High-Throughput Transcriptomics (HTTr) Platform, in MCF-7 cells cultured in DMEM + 10% fetal bovine serum, Harrill Lab (AID 2284010). In a few lines:
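PI exclusion, high-content imaging; 8-pt dilution series, 6 h exposure; bidirectional fit vs DMSO (neg. ctrl/baseline); gain of signal = loss of membrane integrity.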

A short description of experiment [3]: CCTE_Simmons_MITO_basal_resp_rate: CCTE's HepG2 Seahorse XF Respirometric Screening Assay at Basal Respiratory State, Simmons Lab (AID 2284001). To be noted: actives raise or lower the signal. In a few lines:
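Readout is oxygen consumption rate after test compound injection, measured by Seahorse XF in HepG2 cells. Seven concentrations from 125 nM up to 100 uM final are tested, and activity in either direction is fitted against DMSO.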

Experiment [4] in a line: CCTE_Simmons_MITO_inhib_resp_rate: CCTE's HepG2 Seahorse XF Respirometric Screening Assay at Inhibited Respiratory State [full ETC block], Simmons Lab (AID 2284006). The settings on record: actives raise or lower the signal. In a few lines:
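OCR read-out in the inhibited phase following rotenone/antimycin A, after compound and FCCP injections, in HepG2 cells. Seven concentrations (125 nM to 100 uM final), three biological replicates, 6-min cycles over 72 min; DMSO baseline.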

Experiment [5] relates to DIO1 (gene 1733). Nature of the experiment: CCTE_GLTED_hDIO1: CCTE's human Deiodinase 1 (DIO1) Inhibition Assay, Great Lakes Toxicology and Ecology Division (GLTED) Lab (AID 2283987; active = hit-call score of the fitted dose curve at least 0.9, where 1 is the maximum;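 note: isolated human DIO1 enzyme in a cell-free setup rather than cells; enzyme activity read as free iodide liberated from substrate via Sandell-Kolthoff colorimetry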). A digest of the protocol:
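Steps: human DIO1 enzyme plus test chemical, 3 h incubation; free iodide then quantified in a second Sandell-Kolthoff step by absorbance. DMSO served as negative control and baseline.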

The target in experiment [6] is Nucleoli Translocation, AR (gene 367) (UniProt P10275). The experiment in a line: UPITT_HCI_U2OS_AR_TIF2_Nucleoli_Antagonist: University of Pittsburgh U2OS Androgen Receptor-Transcriptional Intermediary Factor 2 (AR-TIF2) Antagonism High Content Imaging Assay for Nucleoli Translocation (AID 2283997; active = hit-call score of the fitted dose curve at least 0.9, where 1 is the maximum). A digest of the protocol: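 An antagonist-mode imaging screen: engineered U2OS (AR-RFP, TIF2-GFP) exposed to 20 uM compound, 0.2% DMSO. Activity reflects nucleolar red fluorescence change relative to DHT baseline.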
Nucleoli Translocation, AR (gene 367), sequence (P10275 whole entry, looked up): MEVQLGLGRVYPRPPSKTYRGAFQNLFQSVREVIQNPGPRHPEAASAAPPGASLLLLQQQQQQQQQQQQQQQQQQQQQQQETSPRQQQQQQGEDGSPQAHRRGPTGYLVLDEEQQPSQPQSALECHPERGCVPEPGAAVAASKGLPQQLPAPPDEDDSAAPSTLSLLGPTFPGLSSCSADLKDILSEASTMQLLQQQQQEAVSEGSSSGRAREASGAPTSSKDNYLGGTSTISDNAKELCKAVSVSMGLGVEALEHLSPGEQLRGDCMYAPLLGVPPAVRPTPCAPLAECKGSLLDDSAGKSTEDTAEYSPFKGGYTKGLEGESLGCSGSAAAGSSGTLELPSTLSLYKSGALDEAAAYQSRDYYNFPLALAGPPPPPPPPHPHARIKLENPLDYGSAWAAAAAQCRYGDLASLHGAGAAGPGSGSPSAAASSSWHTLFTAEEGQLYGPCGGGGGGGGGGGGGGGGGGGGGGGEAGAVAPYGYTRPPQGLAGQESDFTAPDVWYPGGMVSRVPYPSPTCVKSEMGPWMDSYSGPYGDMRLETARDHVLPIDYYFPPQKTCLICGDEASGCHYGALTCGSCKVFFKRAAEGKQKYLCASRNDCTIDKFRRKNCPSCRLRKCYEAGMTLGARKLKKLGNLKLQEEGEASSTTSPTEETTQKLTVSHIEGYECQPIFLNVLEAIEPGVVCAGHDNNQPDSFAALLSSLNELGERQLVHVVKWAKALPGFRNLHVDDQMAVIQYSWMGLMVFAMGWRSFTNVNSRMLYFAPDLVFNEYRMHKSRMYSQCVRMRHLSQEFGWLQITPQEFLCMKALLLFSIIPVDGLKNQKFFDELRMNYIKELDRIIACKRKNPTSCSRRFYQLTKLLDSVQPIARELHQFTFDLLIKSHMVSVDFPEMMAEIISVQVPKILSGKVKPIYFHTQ

Experiment [7] shares this target. Nature of the experiment: UPITT_HCI_U2OS_AR_TIF2_Nucleoli_Agonist: University of Pittsburgh U2OS Androgen Receptor-Transcriptional Intermediary Factor 2 (AR-TIF2) Agonism High Content Imaging Assay for Nucleoli Translocation (AID 2283998; active = hit-call score of the fitted dose curve at least 0.9, where 1 is the maximum). In a few lines: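 RFP-AR / GFP-TIF2 cells; cpds diluted in serum-free medium; single-point screen 20 uM final (0.2% DMSO), actives confirmed in triplicate; conc-response 0.195–50 uM final (0.5% DMSO). Readout: nucleolar red fluorescence, positive direction vs DMSO.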

Experiment [8] addresses Ratio of Nucleoli Translocation and Cytoplasm, AR (gene 367) (UniProt P10275). The experiment in a line: UPITT_HCI_U2OS_AR_TIF2_Nucleoli_Cytoplasm_Ratio_Antagonist: University of Pittsburgh U2OS Androgen Receptor-Transcriptional Intermediary Factor 2 (AR-TIF2) Antagonism High Content Imaging Assay for Ratio of Nucleoli Translocation and Cytoplasm (AID 2283999; active = hit-call score of the fitted dose curve at least 0.9, where 1 is the maximum;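 note: antagonists lower the DHT-driven ratio of nucleolar to cytoplasmic red signal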). In a few lines:
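Read-out is the ratio of nucleolar to cytoplasmic AR-RFP fluorescence, imaged by high-content microscopy in U2OS cells coexpressing TIF2-GFP. Single-point 20 uM screen, triplicate confirmation, then 0.195–50 uM dose response; activity referenced to DHT baseline.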

For experiment [9] the target is unchanged. Nature of the experiment: UPITT_HCI_U2OS_AR_TIF2_Nucleoli_Cytoplasm_Ratio_Agonist: University of Pittsburgh U2OS Androgen Receptor-Transcriptional Intermediary Factor 2 (AR-TIF2) Agonism High Content Imaging Assay for Ratio of Nucleoli Translocation and Cytoplasm (AID 2284000; active = hit-call score of the fitted dose curve at least 0.9, where 1 is the maximum;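 note: hits raise the red nucleolar to cytoplasm ratio above vehicle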). In a few lines: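 Primary screen at 20 uM final (0.2% DMSO), then triplicate confirmation and dose-response from 0.195 to 50 uM final (0.5% DMSO). Cells: U2OS with AR-RFP and TIF2-GFP. Endpoint is the nucleoli/cytoplasm red-fluorescence ratio, gain-of-signal vs DMSO.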

Ratio of Nucleoli Translocation and Cytoplasm, AR (gene 367), sequence (P10275 whole entry, looked up): as above

As for `CC(C)CCCCCCOC(=O)CCCCC(=O)OCCCCCCC(C)C`, the outcome in experiment [1] and in experiment [2] was inactive.
With `CCCOC(=O)c1ccc(O)cc1`, in experiment [3], the AC50 is 35.8 µM (active). The outcome in experiment [4] and in [2] was inactive.
As for `O=[N+]([O-])c1ccc(O)cc1`, the AC50 in experiment [3] was 66.5 µM (active) and 66 µM (active). For the same compound, the outcome in experiment [4] and in experiment [2] was inactive.
For `O=c1c(-c2ccc(O)cc2)coc2cc(O)ccc12`, the AC50 in experiment [5] was 17.2 µM (active). The call in experiment [6], in experiment [1] and in experiment [2] was inactive.
Turning to `CC(C)(C)c1ccc(O)c(C(C)(C)C)c1`, the AC50 in experiment [5] was 108 µM (active). Further, the result in experiment [2] was inactive.
As for `COCC(C)OCC(C)O` (stereo not drawn), the compound was classed as inactive in experiment [7], in [8], in experiment [9] and in experiment [2].
As to `N#C[C@@H]1CC(F)(F)CN1C(=O)CNC1CC2CCC(C1)N2c1ncccn1` (stereo partly drawn), the compound was called inactive in [6], in [7], in experiment [8], in experiment [9] and in experiment [2].
As to `OCCC(F)(F)C(F)(F)C(F)(F)C(F)(F)C(F)(F)C(F)(F)C(F)(F)C(F)(F)F`, the outcome in [7], in experiment [8], in experiment [9], in [1] and in experiment [2] was inactive.
On to `CCCOc1sc(C(=O)N2CCC(c3cc(CN)ccc3F)CC2)c(C)c1Br`, for which the compound was called inactive in [6], in experiment [8] and in experiment [1]. The AC50 is 7.93 µM (active) in [7] and 8.47 µM (active) in experiment [9].
